Vif imaging: inhibitors of HIV Vif; HEK293T cells, Vif self-association by quenched fluorescence, imaging, 24 h; inhibition, % at 7.49 µM; hit rate 0.35% among 340,000; AID 602346; in the data active = inhibition above about 50%, passing the limit was not always enough; inconclusive = no clear call, values can overlap the other calls; inactive = below about 31%
GRIN3A LBD mod: modulates the human NR3A ligand-binding domain; hit rate 2.5% among 340,000; NR3A LBD differential scanning fluorimetry, Tm shift; 0% = protein alone, 100% = glycine-bound protein; Tm shift relative to glycine control, % at 25 µM;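 active = melting temperature shift of at least 10% of the positive control shift, at one fixed dose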
SMARCA2 activ: SMARCA2 function activation, primary screen; MG213 cells, MMTV-luciferase reporter, dexamethasone, overnight; hit rate 1% among 370,000; activation, % at 9.1 µM; in the data active = activation above about 7.8%;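 also: 0% = vehicle wells and 100% = reference activator wells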
NadD block: NadD (S. aureus) enzyme inhibition; inhibition, % at 20 µM; purified NadD enzyme, colorimetric absorbance read-out; hit rate 0.78% among 360,000; in the data active = inhibition above about 26%
SKN-1 inh: blocks SKN-1 activity in C. elegans; hit rate 0.49% among 360,000; inhibition, % at 21.8 µM; C. elegans VP596 Pgst-4::GFP/RFP ratio, acrylamide-induced, 24 h;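 active = interference check ratio from 0.5 to 1.5 plus GFP to RFP signal ratio inhibition reaching or exceeding a fixed threshold, cut at about 30% in these data, passing the limit was not always enough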
esBAF inh: blocks esBAF chromatin remodeling in mouse ES cells; Bmi1-luciferase knock-in reporter, 24 h; 100% = twice the neutral-well signal; reporter increase, % at 12.5 µM; hit rate 2% among 350,000; in the data active = activation above about 40%; inconclusive = no clear call, values can overlap the other calls;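 also: 0% = median of the plate's neutral control wells and 100% = double that signal; a rise in the Bmi1 reporter signal indicates esBAF inhibition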
Ring1 derepress: confirmation of esBAF inhibitors: Ring1 de-repression in mouse ESCs; shares compounds with esBAF inh; fold change at 33 µM; 550 tested, under 10 active; mouse ESC E14, Ring1 mRNA RT-qPCR fold change;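 active = Ring1 gene expression raised more than 2-fold over untreated cells in both replicates at either tested dose; inconclusive = only one replicate above 2-fold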;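 also: Ring1 transcript normalised to actin housekeeping signal by TaqMan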
Fgf4 repress: confirmation of esBAF inhibitors: Fgf4 repression in mouse ESCs; shares compounds with esBAF inh; mouse ESC E14, Fgf4 mRNA qPCR fold change; active compounds read low; Fgf4 expression fold change at 33 µM; hit rate 4% among 550;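 active = Fgf4 expression under 0.8 fold of control in both repeat measurements at one or both tested doses; inconclusive = under 0.8 fold in just a single repeat measurement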;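 also: Fgf4 transcript normalised to actin in duplex TaqMan qPCR; cells exposed to compound for 24 h before lysis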
Bmi1 derepress: esBAF inhibition confirmed by Bmi1 de-repression. shares compounds with esBAF inh. mouse ESE14 ES cells, Bmi1 mRNA qPCR fold; active compounds read high. AID 743180. 550 tested, under 10 active. fold change at 33 µM;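 active = Bmi1 expression fold change above 6 at either tested concentration, seen in replicate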;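 also: higher fold means more Bmi1 de-repression and stronger esBAF inhibition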
A549 tox SP: cytotoxicity in A549 cells; shares compounds with esBAF inh; plate reader; cell viability change % (negative = cytotoxic), % at 25 µM, hits read low; 550 tested, under 10 active; AID 743188; call rule not given here
HepG2 cytotox SP: HepG2 cell cytotoxicity at single point; shares compounds with esBAF inh; plate reader; active compounds read low; activity change, negative = inhibition, % at 25 µM; hit rate 4% among 550; in the data active = activity change below about -50%
HEK293 tox SP: HEK293 cell cytotoxicity at single point; shares compounds with esBAF inh; plate reader; activity change, negative = inhibition, % at 25 µM, hits read low; hit rate 3% among 550; in the data active = activity change below about -38%, passing the limit was not always enough
* = called active by the depositor; ? = inconclusive; . = no result given. Only some compounds are listed: those with a hit (about 5.2% of all), similar ones and a draw of the others.

SMILES	Vif imaging	GRIN3A LBD mod	SMARCA2 activ	NadD block	SKN-1 inh	esBAF inh	others
O=c1c2ccccc2ncn1CCCOc1ccccc1[N+](=O)[O-]	-2.1	-2.3	5.6	-3.5	-10.8	61.5*
COC(=O)C[C@H]1C[C@@H]2c3cc(NS(=O)(=O)c4ccccc4)ccc3O[C@@H]2[C@H](CO)O1	.	.	.	.	.	-0.1
Cc1noc(C)c1NC(=O)N[C@H]1CC[C@H](CC(=O)NCCCN(C)C)O[C@@H]1CO	.	.	.	.	.	-3.2
C[C@H](CO)N1C[C@H](C)[C@H](CN(C)Cc2ccncc2)OCCCC[C@H](C)Oc2ccc(N(C)C)cc2C1=O	.	.	.	.	.	-0.5
COc1cccc(-c2cc(C(=O)NC3CCCCC3)no2)c1	6.4	-0.6	0.6	-2.8	9.4	59.4*	Ring1 derepress=1.23;Fgf4 repress=0.877;Bmi1 derepress=1.36;A549 tox SP=-4.0;HepG2 cytotox SP=-17.9;HEK293 tox SP=-6.0
CCC(=O)N(C)C[C@@H]1Oc2cc(-c3ccccc3OC)ccc2S(=O)(=O)N([C@@H](C)CO)C[C@H]1C	.	.	.	.	.	4.7
CC(NC(=O)c1cc(COc2ccc(-n3cncn3)cc2)on1)c1ccc(F)cc1 (stereo unspecified)	2.7	.	3.5	-2.6	-0.8	58.9*	Ring1 derepress=1.14;Fgf4 repress=?;Bmi1 derepress=1.55;A549 tox SP=-11.9;HepG2 cytotox SP=44.6;HEK293 tox SP=12.9
Cc1cc2oc(=O)cc(CN3CCC(C)CC3)c2c(C)c1Cl	14.4	2.0	-2.0	12.2	-17.6	58.8*	Ring1 derepress=1.05;Fgf4 repress=0.851;Bmi1 derepress=1.43;A549 tox SP=-20.8;HepG2 cytotox SP=-33.8;HEK293 tox SP=-21.8
Cc1noc(C)c1S(=O)(=O)Nc1ccc2c(c1)C(=O)N([C@@H](C)CO)C[C@@H](C)[C@H](CN(C)S(=O)(=O)c1ccccc1)OCCCC[C@H](C)O2	.	.	.	.	.	1.0
COc1ccc(CCn2nnc3ccccc3c2=O)cc1OC	-1.7	.	1.3	-1.1	6.5	61.3*	Ring1 derepress=1.08;Fgf4 repress=0.992;Bmi1 derepress=0.86;A549 tox SP=10.2;HepG2 cytotox SP=-16.0;HEK293 tox SP=7.7
COc1ccc(-c2ccc3c(c2)O[C@H](CN(C)C)[C@H](C)CN([C@H](C)CO)S3(=O)=O)cc1	.	.	.	.	.	-4.2
CC(C)NC(=O)N(C)C[C@H]1Oc2cc(Br)ccc2S(=O)(=O)N([C@@H](C)CO)C[C@H]1C	.	.	.	.	.	-5.3
CCOc1ccc(NC(=S)NS(=O)(=O)c2cc(Br)ccc2OCC)cc1	-0.2	0.8	-0.5	-0.5	22.8	.
COc1cccc(NC(=O)C(=O)NCCC2CCCCN2S(=O)(=O)c2cccs2)c1 (stereo unspecified)	-2.4	5.5	3.4	-23.3	-6.5	60.4*	Ring1 derepress=0.811;Fgf4 repress=0.936;Bmi1 derepress=1.35;A549 tox SP=-5.5;HepG2 cytotox SP=26.8;HEK293 tox SP=-7.6
COc1ccc(-c2cc3cc(-c4cc(OC)c(OC)c(OC)c4)ccc3o2)cc1	-3.4	-1.4	0.4	-4.2	25.1	9.0
O=C(Cc1ccccc1)Nc1ccc2c(c1)OC1(CCCC1)O2	-15.7	-2.2	5.5	-2.0	3.4	74.5*	Ring1 derepress=1.17;Fgf4 repress=0.858;Bmi1 derepress=1.62;A549 tox SP=-8.7;HepG2 cytotox SP=-30.6;HEK293 tox SP=-13.4
Nc1nc(-c2cccc(F)c2)cs1	0.5	2.2	2.6	3.6	7.9	57.5*	Ring1 derepress=1.17;Fgf4 repress=?;Bmi1 derepress=1.64;A549 tox SP=0.1;HepG2 cytotox SP=-4.0;HEK293 tox SP=6.2
CCOC(=O)c1ccc(Oc2cn[nH]c2-c2ccc(OCC(=O)NN)cc2O)cc1	-2.0	1.2	-4.0	10.1	9.7	1.8
Cc1ccc(-c2nnc(SCC(N)=O)n2C)cc1	13.8	0.4	-0.5	-0.4	14.7	-3.4
O=C(NCCc1ccc(F)cc1)c1ccc2c(=O)n3c(nc2c1)CCC3	.	-2.5	1.4	-1.8	0.8	54.1*	Ring1 derepress=1.2;Fgf4 repress=0.885;Bmi1 derepress=1.5;A549 tox SP=1.5;HepG2 cytotox SP=-28.6;HEK293 tox SP=-7.7
COc1cc2c(cc1OC)C(=Cc1ccc(N(C)C)cc1)C=C2	-2.0	-6.0	2.2	0.2	22.1	67.1*	Ring1 derepress=0.927;Fgf4 repress=0.963;Bmi1 derepress=1.85;A549 tox SP=-7.3;HepG2 cytotox SP=-8.5;HEK293 tox SP=0.9
COc1cc(C2Nc3cc(Cl)c(S(N)(=O)=O)cc3S(=O)(=O)N2)ccc1OCc1ccccc1 (stereo unspecified)	1.0	4.9	-7.5	10.7	-4.7	?	Ring1 derepress=0.947;Fgf4 repress=1.01;Bmi1 derepress=1.5;A549 tox SP=0.8;HepG2 cytotox SP=-51.3*;HEK293 tox SP=-3.1
C[C@H](CO)N1C[C@H](C)[C@@H](CN(C)C(=O)Nc2ccc(F)cc2)Oc2ccc(NS(=O)(=O)c3cn(C)cn3)cc2C1=O	.	.	.	.	.	-10.6
COc1cc(Cl)ccc1OCc1cc(C(=O)N2CCN(C)C(=O)[C@@H]2C)no1	-4.0	.	-0.5	2.3	13.4	95.8*	Ring1 derepress=1.05;Fgf4 repress=0.498*;Bmi1 derepress=1.27;A549 tox SP=-18.0;HepG2 cytotox SP=-14.6;HEK293 tox SP=-20.7
CC(=O)Nc1ccc2c(c1Br)Cc1ccccc1-2	8.4	6.4	-2.6	-11.1	44.0*	68.5*	Ring1 derepress=1.17;Fgf4 repress=0.922;Bmi1 derepress=2.76;A549 tox SP=-8.2;HepG2 cytotox SP=7.5;HEK293 tox SP=-6.7
SMILES	Vif imaging	GRIN3A LBD mod	SMARCA2 activ	NadD block	SKN-1 inh	esBAF inh	others
Clc1ccc(-c2nc(Cc3ccccc3)no2)cc1	26.7	1.7	3.3	-3.0	-8.2	69.7*	Ring1 derepress=1.09;Fgf4 repress=0.932;Bmi1 derepress=1.21;A549 tox SP=-15.8;HepG2 cytotox SP=-12.6;HEK293 tox SP=-13.4
CCCNC(=O)Nc1ccc2c(c1)C(=O)N(C)C[C@H](OC)[C@H](C)CN(CC1CCCC1)[C@H](C)CO2	.	.	.	.	.	-3.1
CO[C@H]1CN(C)C(=O)c2ccc(NC(=O)c3ccc(F)cc3)cc2OC[C@@H](C)N(C(=O)CN(C)C)C[C@H]1C	.	.	.	.	.	-4.0
Cc1ccc(O)c(NC(=O)c2ccc3c(c2)C(=O)N(CC(C)C)C3=O)c1	-1.7	0.3	0.9	-2.0	-20.4	57.3*	Ring1 derepress=1.16;Fgf4 repress=0.937;Bmi1 derepress=1.21;A549 tox SP=-6.6;HepG2 cytotox SP=-30.1;HEK293 tox SP=-7.0
O=C(O)C=C1CCN(c2ncc(C(F)(F)F)cc2Cl)CC1	-4.4	-0.8	3.8	4.1	-18.2	63.0*	Ring1 derepress=1.14;Fgf4 repress=1.13;Bmi1 derepress=1.5;A549 tox SP=-6.1;HepG2 cytotox SP=-13.4;HEK293 tox SP=-9.2
COc1cccc(NC(=O)C(=O)NCC2CCCN2S(=O)(=O)c2cccs2)c1 (stereo unspecified)	-23.7	.	3.5	1.5	-3.7	62.0*	Ring1 derepress=0.973;Fgf4 repress=0.931;Bmi1 derepress=1.25;A549 tox SP=-13.9;HepG2 cytotox SP=-23.4;HEK293 tox SP=-18.1
O=C1CCCc2c1sc1nc3n(c(=O)c21)CCCCC3	.	-1.5	1.6	-0.8	0.6	67.6*	Ring1 derepress=0.978;Fgf4 repress=0.91;Bmi1 derepress=1.27;A549 tox SP=-7.4;HepG2 cytotox SP=-61.7*;HEK293 tox SP=-13.9
COc1ccc2c(c1OC)C(=O)N1c3ccccc3SC21 (stereo unspecified)	1.7	1.6	4.9	-1.5	12.6	78.0*	Ring1 derepress=1.03;Fgf4 repress=0.978;Bmi1 derepress=1.38;A549 tox SP=9.0;HepG2 cytotox SP=-23.7;HEK293 tox SP=-4.5
CC(=O)Nc1ccc(S(=O)(=O)N2CCSC2c2ccc(Cl)cc2)cc1 (stereo unspecified)	-1.8	-5.8	-3.9	-7.6	-4.0	.
O=C(Nc1nc(-c2ccc(Cl)s2)cs1)c1ccco1	-1.7	6.3	-1.3	-10.8	85.2*	.
CC(C)c1ccc(NC(=O)COc2ccc(F)cc2C(=O)c2cnn(-c3ccccc3)c2)cc1	-2.9	6.7	4.4	-6.6	11.8	.
Cc1ccc(C)c(N2CCN(S(=O)(=O)c3ccc4c(c3)NC(=O)CC(=O)N4)CC2)c1	-2.7	0.1	-1.2	9.1	4.9	0.1
COc1cc(-n2c(N)c(C(=O)NCc3ccco3)c3nc4ccccc4nc32)cc(OC)c1OC	4.8	-1.4	2.3	5.8	-0.3	.
Cc1ccc(-c2cnc3c(c2)C(=O)N([C@@H](C)CO)C[C@H](C)[C@@H](CN(C)C(=O)Cc2ccccc2)O3)cc1	.	.	.	.	.	-2.9
CN(C)S(=O)(=O)c1cccc(C(=O)Nc2ccc(Cl)cn2)c1	19.3	-5.7	4.0	1.7	6.9	63.2*	Ring1 derepress=1.23;Fgf4 repress=0.92;Bmi1 derepress=1.39;A549 tox SP=-1.1;HepG2 cytotox SP=-19.0;HEK293 tox SP=-0.1
